The source of these data is PubChem BioAssay (NCI).

Values joined by “and” are separate entries in the source; they are usually repeats but may differ in a detail not shown here. Identical values can stand only once. This is part of a sample that, as a whole, favours compounds with a hit. Of some 83,000 tested, about 20% had one in any assay.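 Note: values are percent growth. 100 is the growth of untreated cells, values between 100 and 0 indicate rising inhibition; between -100 and 0 indicates cell death.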 Values without a mark were called inactive. Active and inactive are the calls of the source. Rule for the calls: active = growth percent below 10; inactive = the rest.

Some test systems named below: DU-145 prostate; K-562 leukemia; MALME-3M melanoma; MDA-MB-231 breast; RXF 393 renal; SF-268 CNS; SF-295 CNS; SF-539 CNS; UACC-257 melanoma; M14 melanoma.
Holding throughout (assay): NCI-60 one-dose screen, 48 h (100 = growth as untreated, 0 = no growth, -100 = all killed)
Conditions in all cases: 10 µM unless noted

Turning to `O=Nc1ccccc1N=O`, the growth with DU-145 prostate is 91.2%; with K-562 leukemia, 76.4%; in the experiment on MALME-3M melanoma, 74.9%; in the experiment with MDA-MB-231 breast, 95.8%; with RXF 393 renal, 101%; in the experiment on SF-268 CNS it was 89.4%. Besides, the growth was 85.9% in the experiment on SF-295 CNS, 76.2% in the experiment with SF-539 CNS, 80.9% with UACC-257 melanoma and 81.7% in the experiment on M14 melanoma.

As to `Nc1ccc(SSc2ccc(N)cc2)cc1`, the growth was 111% with DU-145 prostate; 104% in the experiment on MALME-3M melanoma; 82.4% in the experiment on MDA-MB-231 breast; 108% with RXF 393 renal; 106% in the experiment on SF-268 CNS; 82.6% in the experiment on SF-295 CNS. In addition, the growth was 106% with SF-539 CNS and 86.1% in the experiment with UACC-257 melanoma.

As for `CN(C)CCOc1ccc2c(c1)C(=O)/C(=C\c1ncc([N+](=O)[O-])n1C)C2`, the growth with DU-145 prostate was -37.8% (active); in the experiment on K-562 leukemia it was -39.7% (active); in the experiment on MALME-3M melanoma, -72.7% (active); in the experiment on MDA-MB-231 breast, -21.1% (active); in the experiment with RXF 393 renal, -60.5% (active); with SF-268 CNS it was -44.4% (active). Moreover, the growth in the experiment with SF-295 CNS was -12.7% (active); in the experiment on SF-539 CNS, -73.2% (active); in the experiment with UACC-257 melanoma, -38.6% (active); in the experiment on M14 melanoma, -67.2% (active).

Consider `CN(C)c1ccc(N=Nc2cccc3ccccc23)cc1`, for which the growth was 107% in the experiment with DU-145 prostate; 117% in the experiment with K-562 leukemia; 101% with MALME-3M melanoma; 80.1% in the experiment on MDA-MB-231 breast; 98.9% in the experiment on RXF 393 renal; 95.1% with SF-268 CNS. Also, the growth with SF-295 CNS was 91.5%; with SF-539 CNS it was 97.1%; with UACC-257 melanoma, 96.3%; in the experiment with M14 melanoma it was 80.5%.

`COc1cc(/C=C/C(C)=O)ccc1O`: the growth in the experiment on DU-145 prostate is 105% and 101%; in the experiment on K-562 leukemia it was 105% and 98.2%; in the experiment with MALME-3M melanoma it was 90.6% and 137%; with MDA-MB-231 breast, 96.4% and 111%; in the experiment with RXF 393 renal, 100% and 121%; in the experiment on SF-268 CNS, 90.3% and 99%. Further, the growth was 107% and 114% with SF-295 CNS; 86.1% and 93.9% in the experiment on SF-539 CNS; 106% and 109% in the experiment with UACC-257 melanoma; 99.7% and 101% in the experiment with M14 melanoma.

For `N#CSCC(=O)c1ccc(Cl)cc1`, the growth was 30.2% in the experiment with DU-145 prostate; 44.4% in the experiment with K-562 leukemia; 54.8% with MALME-3M melanoma; 34.4% in the experiment on MDA-MB-231 breast; 25.6% in the experiment with RXF 393 renal; 34.6% with SF-268 CNS. In addition, the growth is 49.4% in the experiment on SF-295 CNS, 22.2% with SF-539 CNS, 82.3% in the experiment with UACC-257 melanoma and 2.91% (active) with M14 melanoma.

In the case of `COc1ccccc1/C=C\C(=O)c1ccccc1`, the growth was 94.7% with DU-145 prostate; 13% in the experiment with K-562 leukemia; 78.9% in the experiment on MALME-3M melanoma; 84.8% in the experiment with MDA-MB-231 breast; 85.5% in the experiment with RXF 393 renal; 96.1% with SF-268 CNS. Further, the growth with SF-295 CNS was 94.2%; in the experiment on SF-539 CNS, 92.4%; with UACC-257 melanoma, 82.2%; in the experiment with M14 melanoma it was 78.5%.

As to `CC1OC(OC2C(OC3CCC4(C)C(CCC5(C)C4CC=C4C6CC(C)(C)CCC6(CO)C(O)CC45C)C3(C)C)OC(C(=O)O)C(OC3OC(COC4OC(CO)C(O)C(O)C4O)C(O)C(O)C3O)C2O)C(O)C(O)C1O` (configuration not stated), the growth with DU-145 prostate is 7.81% (active); with K-562 leukemia, -30.8% (active); in the experiment on MALME-3M melanoma it was -73% (active); in the experiment with MDA-MB-231 breast, -86.1% (active); in the experiment with RXF 393 renal it was -51.2% (active); in the experiment with SF-268 CNS, 1.99% (active). For the same molecule, the growth in the experiment with SF-295 CNS is -85.2% (active); in the experiment with SF-539 CNS, -84.5% (active); with UACC-257 melanoma, -49.3% (active); with M14 melanoma, -67.4% (active).

Consider `CCOC(=O)/C=C/c1ccc([N+](=O)[O-])o1`, for which the growth with DU-145 prostate is 69.2%; in the experiment on K-562 leukemia, 9.66% (active); in the experiment with MALME-3M melanoma, -6.92% (active); in the experiment on MDA-MB-231 breast it was 67.8%; in the experiment on RXF 393 renal it was 18.4%; in the experiment with SF-268 CNS, 76.2%. The growth in the experiment on SF-295 CNS was 99.2%; in the experiment on SF-539 CNS, 68.3%; in the experiment on UACC-257 melanoma, 54.2%; with M14 melanoma, 70.1%.

Turning to `O=C(O)c1ccc2c3c(ncnc13)-c1ccccc1C2=O`, the growth is -100% (active) with DU-145 prostate; 74.5% with K-562 leukemia; -68.6% (active) with MALME-3M melanoma; 89.6% in the experiment with MDA-MB-231 breast; 73.5% with RXF 393 renal; 90% in the experiment with SF-268 CNS. In addition, the growth with SF-295 CNS was 62.3%; in the experiment on SF-539 CNS it was 63.1%; with UACC-257 melanoma, 37.8%; with M14 melanoma, -59% (active).

Consider `N#CSCc1ccc(Cl)c(CSC#N)c1`, for which the growth is 16.4% with DU-145 prostate; 15.2% with K-562 leukemia; 63.7% in the experiment on MALME-3M melanoma; 45.4% in the experiment on MDA-MB-231 breast; 5.61% (active) in the experiment with RXF 393 renal; 36.4% in the experiment with SF-268 CNS. Besides, the growth in the experiment on SF-295 CNS was 70.7%; in the experiment on SF-539 CNS, 15.2%; with UACC-257 melanoma, 83.1%; with M14 melanoma, 9.39% (active).

Regarding `Cn1c2ccccc2c2nnc(N/N=C/c3ccccn3)nc21`, the growth is 13.7% in the experiment with DU-145 prostate; 10.2% with K-562 leukemia; -34.1% (active) with MALME-3M melanoma; 56.2% in the experiment with MDA-MB-231 breast; 6.74% (active) in the experiment with SF-268 CNS; -25.3% (active) with SF-295 CNS. The values for the growth in the experiment on SF-539 CNS, in the experiment with UACC-257 melanoma and in the experiment on M14 melanoma were -35.9% (active), 7.22% (active) and -42.1% (active), respectively.

On to `Nc1nc(N)c2c(ccc3c2ccn3Cc2cccc([N+](=O)[O-])c2)n1`, for which the growth in the experiment on DU-145 prostate is -97% (active); in the experiment on K-562 leukemia, 31.8%; in the experiment on MALME-3M melanoma it was -82.7% (active); in the experiment with MDA-MB-231 breast, -87.9% (active); in the experiment on RXF 393 renal, -83.6% (active); with SF-268 CNS, -78% (active). Further, the growth is -93.3% (active) with SF-295 CNS, -96.7% (active) with SF-539 CNS, -78.9% (active) with UACC-257 melanoma and -83.2% (active) in the experiment with M14 melanoma.
